Molecules are shown by their SMILES.

The results in this text go back to PMC5540273 (PLoS ONE, 2017).
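Also: KINOMEscan kinase panel screen.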

For this assay, the system named is T1, MEK1.
T1 construct: gene MAP2K1
The settings on record: concentration: 1 μM, replicates: in singlicate; n = 1.
Turning to `CC(C)(C)c1ccc2nccc(Nc3cccc(O)c3)c2c1` [GW856795], the “%Inh” value was 46%.

For `COc1cc2c(cc1OCCN1CCNCC1)ncc1c3ccc(C#N)cc3[nH]c21`, the “%Inh” value was found to be 34%.

Consider `COc1cc(Nc2nccc(-c3c(-c4cccc(NC(=O)c5c(F)cccc5F)c4)nn4ccccc34)n2)cc(OC)c1OC` [GSK323521], for which the “%Inh” value is given as 4%.

Take `Cc1ccc(S(=O)(=O)Nc2ccc(Nc3nccc(Nc4cccc5[nH]ncc45)n3)cc2)cc1` [GSK581271]: the “%Inh” value came to 0%.

As to `CCc1ccc(-c2ccc3c(c2)-c2c(cnn2C)S(=O)(=O)N3C)cc1`, the “%Inh” value was found to be 1%.

Turning to `O=C(Nc1cccc(-c2nn3ncccc3c2-c2ccnc(Nc3ccccc3)n2)c1)c1c(F)cccc1F` [GSK198271], the “%Inh” value is listed as 70%.

Regarding `Fc1ccc(-c2ncn(C3CCNCC3)c2-c2ccnc(Oc3ccc(-c4ccccc4)cc3)n2)cc1` [SB-245391], the “%Inh” value is listed as 15%.

For `CN(c1ccc(NC(=O)Nc2cc(C(F)(F)F)ccc2F)cc1)c1ccnc(Nc2ccc(S(N)(=O)=O)cc2)n1` [GW809893], the “%Inh” value was found to be 0%.

In the case of `CC(=O)Nc1nc2cnc(Nc3cc(NC(=O)c4cccc(C5(C#N)CC5)c4Cl)ccc3C)nc2s1`, the “%Inh” value came out at 0%.

As for `Cl.c1ccc(-c2ccc3c(Nc4ccc5[nH]ncc5c4)ccnc3c2)nc1` [GW440137], the “%Inh” value is on record as 0%.

On to `COc1cc(Nc2ncc3c(C)nc(-c4cc5ccccc5[nH]4)n3n2)cc(OC)c1OC` [GW869516], for which the “%Inh” value came to 0%.

As for `COC(=O)Nc1nc2ccc(Oc3ccc(NC(=O)Nc4cc(C(F)(F)F)ccc4F)cc3)cc2n1C.Cl` [GW692089], the “%Inh” value is 0%.

For the molecule `Nc1n[nH]c2cnc(-c3ccccc3)cc12` [SB-642124], the “%Inh” value came out at 0%.

Turning to `COc1cc(Nc2nccc(N3CCC(NC(=O)Nc4cccc(C(C)=O)c4)C3)n2)cc(OC)c1OC` (stereo not shown) [GSK1379753], the “%Inh” value amounted to 0%.

In the case of `O=C(NC1CCN(c2ccnc(Nc3ccc(F)cc3)n2)C1)c1cc2ccccc2s1` (stereo not shown) [GSK1379716], the “%Inh” value came out at 0%.

With `c1ccc(-c2cnc3nccnn23)cc1` [AH20685], the “%Inh” value was determined as 0%.

As to `Nc1ncnc2c1nc(-c1ccccc1)n2-c1ccccc1` [SKF-97293], the “%Inh” value is on record as 15%.

Consider `CN(C)Cc1ccc(-c2ccc3c(Nc4ccc(Oc5ccccn5)cc4)ccnc3c2)o1` [GW567148], for which the “%Inh” value is given as 94.7%.

Take `COc1cc(Nc2nccc(N3CCC(NC(=O)c4cc5ccccc5s4)C3)n2)cc(OC)c1OC` (stereo not shown) [GSK1379760]: the “%Inh” value was 7%.

For `Cl.Cl.NCC(NCc1ccc(-c2ccnc3[nH]ccc23)s1)c1ccccc1` (stereo not shown) [GSK1321565], the “%Inh” value was determined as 0%.

For the molecule `Cl.NC(=O)c1cccc(Nc2nccc(Nc3ccc(Oc4c(Cl)cccc4Cl)c(Cl)c3)n2)c1` [GW659009], the “%Inh” value amounted to 0%.

Take `O=C(Nc1ccccc1F)NC1CCN(c2ccnc(Nc3ccc(F)cc3)n2)CC1` [GSK1379800]: the “%Inh” value is given as 0%.

Regarding `Cc1ccc(C(=O)N2CC[C@@H](O)C2)cc1-n1c(C)cc(OCc2ccc(F)cc2F)c(Br)c1=O`, the “%Inh” value is listed as 0%.

`CN(C)S(=O)(=O)c1cc(-c2ccc3nccc(-c4cccc(S(N)(=O)=O)c4)c3c2)cnc1N` [GSK1669921]: the “%Inh” value is 7%.

For the molecule `O=c1[nH]cc(-c2ccc(N3CCOCC3)cc2)c2sc(-c3cn[nH]c3)cc12` [GSK2276055], the “%Inh” value is listed as 0%.

Turning to `CCCCc1nn2ncccc2c1-c1ccnc(Nc2ccc(N3CCN(C)CC3)cc2)n1` [GW684941], the “%Inh” value was found to be 0%.

On to `O=C(Nc1cccc(-c2nn3ccccc3c2-c2ccnc(Nc3cccc(F)c3)n2)c1)c1c(F)ccc(F)c1Cl` [GSK357952], for which the “%Inh” value is 0%.

As for `c1ccc(-c2n[nH]cc2Nc2ccnc3ccccc23)nc1` [GW694077], the “%Inh” value is recorded as 0%.

As for `COc1cc(Nc2nccc(-c3c(-c4cccc(NC(=O)c5c(F)cccc5F)c4)nn4ncccc34)n2)cc(OC)c1OC` [GSK327238], the “%Inh” value stood at 98.5%.

Turning to `COc1cccc(C(=O)Nc2cccc(Oc3ccc4nc(NC(=O)C5CC5)cn4n3)c2)c1`, the “%Inh” value was 28%.

Turning to `COCCOCCOc1cc2ncc3c4ccc(C#N)cc4[nH]c3c2cc1OC`, the “%Inh” value turned out to be 48%.

For the molecule `Nc1ncc(-c2ccc3nccc(-c4ccncc4)c3c2)cc1S(=O)(=O)N1CCOCC1` [GSK1627798], the “%Inh” value turned out to be 0%.

As to `Cc1cccc(NC(=O)Nc2ccc(Oc3ncnc4ccn(C)c34)cc2)c1`, the “%Inh” value was 0%.

Take `CN1CCN(Cc2cccc(-c3ccc4c(Nc5ccc(Oc6ccccc6)cc5)ccnc4c3)c2)CC1` [GW578342]: the “%Inh” value was 54%.

On to `COc1cccc(C2=C(Nc3ccc(Cl)c(C(=O)O)c3)C(=O)NC2=O)c1` [SB-390769], for which the “%Inh” value is on record as 0%.

Turning to `COc1ccc(Nc2nccc(NCCNC(=O)c3cc4ccccc4s3)n2)cc1` [GSK1379896], the “%Inh” value came to 0%.

`COc1ccc(CNC(=O)NC2CCN(c3ccnc(Nc4ccc(F)cc4)n3)CC2)cc1` [GSK1379788]: the “%Inh” value is given as 0%.
